# Source: publication PMC8384837, “Expanding the binding specificity for RNA recognition by a PUF domain”
# Target: PUM1 PUF domain R5-GRL (Homo sapiens, UniProt Q14671 828-1176, C1007G;Q1011L)
# Experiment: yeast three-hybrid, YBZ-1, SC-Leu-His + 0.5 mM 3-AT, 4 days
# Conditions: tags: N-Gal4 AD-HA kept; label: inside an RPR1-promoter hybrid RNA with tandem MS2 sites; ssRNA
# Outline: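 Each repeat of the Pumilio-1 PUF domain was randomized at its three base-contacting residues, and these libraries were co-expressed from a centromeric plasmid with matching RNA elements in strain YBZ-1. After four days on SC-Leu (input) or SC-Leu-His + 0.5 mM 3-AT (selection), the repeat regions were PCR-amplified and Illumina-sequenced. The interaction score compares variant frequency between input and selection as a log change, computed in log2 with a pseudocount of 1 for absent variants.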
# PUM1 PUF domain R5-GRL, sequence (Q14671 828-1176 C1007G/Q1011L): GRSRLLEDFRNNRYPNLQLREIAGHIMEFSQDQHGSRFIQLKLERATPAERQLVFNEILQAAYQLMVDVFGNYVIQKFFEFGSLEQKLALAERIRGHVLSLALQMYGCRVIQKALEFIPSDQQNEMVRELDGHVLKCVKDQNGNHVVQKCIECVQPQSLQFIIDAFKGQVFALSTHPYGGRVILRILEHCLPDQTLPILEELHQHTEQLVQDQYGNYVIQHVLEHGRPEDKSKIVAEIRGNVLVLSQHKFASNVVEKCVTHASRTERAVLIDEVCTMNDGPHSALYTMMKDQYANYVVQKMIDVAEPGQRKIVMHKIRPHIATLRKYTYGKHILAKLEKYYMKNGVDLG
row,Sequence,binding signal
1,GGCUAGAACUAGUGGAUCCCCCGGCGCCCGGCGGCUCGAGCCCGGGUAAGUGUGAAUAGUCUGCAUGCCGCCGGGCGCCAUGCCUGCAGGUCGACUCUAGAAAACAUG,1.44 log2 enrichment (interaction score)
2,GGCUAGAACUAGUGGAUCCCCCGGCGCCCGGCGGCUCGAGCCCGGGUAAGUGUUAAUAGUCUGCAUGCCGCCGGGCGCCAUGCCUGCAGGUCGACUCUAGAAAACAUG,2.5 log2 enrichment (interaction score)
3,GGCUAGAACUAGUGGAUCCCCCGGCGCCCGGCGGCUCGAGCCCGGGUAAGUGUAAAUAGUCUGCAUGCCGCCGGGCGCCAUGCCUGCAGGUCGACUCUAGAAAACAUG,3.74 log2 enrichment (interaction score)
